What all share (assay): yeast three-hybrid, YBZ-1, SC-Leu-His + 0.5 mM 3-AT, 4 days
What all share (conditions): tags: N-Gal4 AD-HA kept; label: inside an RPR1-promoter hybrid RNA with tandem MS2 sites; ssRNA

One test deals with PUM1 PUF domain R3-MCG (Homo sapiens, UniProt Q14671 828-1176, C935M;R936C;Q939G). In outline: (§1)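 Each repeat of the Pumilio-1 PUF domain was randomized at its three base-contacting residues, and these libraries were co-expressed from a centromeric plasmid with matching RNA elements in strain YBZ-1. After four days on SC-Leu (input) or SC-Leu-His + 0.5 mM 3-AT (selection), the repeat regions were PCR-amplified and Illumina-sequenced. The interaction score compares variant frequency between input and selection as a log change, computed in log2 with a pseudocount of 1 for absent variants.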

In a further test the target is PUM1 PUF domain R7-QNR (Homo sapiens, UniProt Q14671 828-1176, S1079Q;E1083R). The procedure, abridged: as §1
The target of another test is PUM1 PUF domain R7-RVR (Homo sapiens, UniProt Q14671 828-1176, S1079R;N1080V;E1083R). The procedure, abridged:
as §1

A further test concerns the target PUM1 PUF domain R5-GQA (Homo sapiens, UniProt Q14671 828-1176, C1007G;R1008Q;Q1011A). In outline: as §1
The target in a further test is PUM1 PUF domain R5-TND (Homo sapiens, UniProt Q14671 828-1176, C1007T;R1008N;Q1011D). In outline: as §1
The target in the next test is PUM1 PUF domain R5-AQR (Homo sapiens, UniProt Q14671 828-1176, C1007A;R1008Q;Q1011R). The procedure, abridged:
as §1

In a further test the target is PUM1 PUF domain R5-PHD (Homo sapiens, UniProt Q14671 828-1176, C1007P;R1008H;Q1011D). In outline: as §1
The target of the next test is PUM1 PUF domain R4-QGA (Homo sapiens, UniProt Q14671 828-1176, N971Q;H972G;Q975A). The procedure, abridged:
as §1

The target of a further test is PUM1 PUF domain R8-RYK (Homo sapiens, UniProt Q14671 828-1176, N1122R;Q1126K). The procedure, abridged: as §1
A further test concerns the target T1, PUM1 PUF domain R6-TWS (Homo sapiens, UniProt Q14671 828-1176, N1043T;Y1044W;Q1047S).
T1 sequence: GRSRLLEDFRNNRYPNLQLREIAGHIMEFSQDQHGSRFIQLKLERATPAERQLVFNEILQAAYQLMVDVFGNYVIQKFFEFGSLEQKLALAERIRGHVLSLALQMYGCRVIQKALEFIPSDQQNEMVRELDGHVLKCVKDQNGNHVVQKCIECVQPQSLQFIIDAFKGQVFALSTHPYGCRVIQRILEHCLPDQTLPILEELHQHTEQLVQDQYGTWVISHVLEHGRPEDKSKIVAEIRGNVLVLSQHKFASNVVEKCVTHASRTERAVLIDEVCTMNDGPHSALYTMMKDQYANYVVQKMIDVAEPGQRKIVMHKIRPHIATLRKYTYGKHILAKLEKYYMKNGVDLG
In outline: as §1

Data on ten sequences can be found in article PMC8384837, “Expanding the binding specificity for RNA recognition by a PUF domain”.

“GGCUAGAACUAGUGGAUCCCCCGGCGCCCGGCGGCUCGAGCCCGGGUAAGUGUAAGUAGUCUGCAUGCCGCCGGGCGCCAUGCCUGCAGGUCGACUCUAGAAAACAUG”: the binding signal in the test with PUM1 PUF domain R3-MCG was 2.55 log2 enrichment (interaction score). On to “GGCUAGAACUAGUGGAUCCCCCGGCGCCCGGCGGCUCGAGCCCGGGUAAGUCUAAAUAGUCUGCAUGCCGCCGGGCGCCAUGCCUGCAGGUCGACUCUAGAAAACAUG”, for which the binding signal with PUM1 PUF domain R7-QNR was 3.58 log2 enrichment (interaction score); in the test with PUM1 PUF domain R7-RVR, 0.98 log2 enrichment (interaction score). As to “GGCUAGAACUAGUGGAUCCCCCGGCGCCCGGCGGCUCGAGCCCGGGUAAGUGUUAAUAGUCUGCAUGCCGCCGGGCGCCAUGCCUGCAGGUCGACUCUAGAAAACAUG”, the binding signal with PUM1 PUF domain R5-GQA was 2.64 log2 enrichment (interaction score); with PUM1 PUF domain R5-TND, 2.81 log2 enrichment (interaction score); with PUM1 PUF domain R5-AQR it was 3.22 log2 enrichment (interaction score); with PUM1 PUF domain R5-PHD, 3.76 log2 enrichment (interaction score). “GGCUAGAACUAGUGGAUCCCCCGGCGCCCGGCGGCUCGAGCCCGGGUAAGUGUCAAUAGUCUGCAUGCCGCCGGGCGCCAUGCCUGCAGGUCGACUCUAGAAAACAUG”: in the test with PUM1 PUF domain R5-AQR, the binding signal is 5.35 log2 enrichment (interaction score). Consider “GGCUAGAACUAGUGGAUCCCCCGGCGCCCGGCGGCUCGAGCCCGGGUAAGUGUACAUAGUCUGCAUGCCGCCGGGCGCCAUGCCUGCAGGUCGACUCUAGAAAACAUG”, for which the binding signal in the test with PUM1 PUF domain R4-QGA is 2.09 log2 enrichment (interaction score). On the same count and under the same terms, the same measure for “GGCUAGAACUAGUGGAUCCCCCGGCGCCCGGCGGCUCGAGCCCGGGUAAGUGUAUAUAGUCUGCAUGCCGCCGGGCGCCAUGCCUGCAGGUCGACUCUAGAAAACAUG”: 2.73 log2 enrichment (interaction score). “GGCUAGAACUAGUGGAUCCCCCGGCGCCCGGCGGCUCGAGCCCGGGUAAGCGUAAAUAGUCUGCAUGCCGCCGGGCGCCAUGCCUGCAGGUCGACUCUAGAAAACAUG”: in the test with PUM1 PUF domain R8-RYK, the binding signal is 7.26 log2 enrichment (interaction score). Turning to “GGCUAGAACUAGUGGAUCCCCCGGCGCCCGGCGGCUCGAGCCCGGGUAAGUGUAAAUAGUCUGCAUGCCGCCGGGCGCCAUGCCUGCAGGUCGACUCUAGAAAACAUG”, the binding signal in the test with PUM1 PUF domain R6-TWS was 2.56 log2 enrichment (interaction score). On the same count and under the same terms, in the case of “GGCUAGAACUAGUGGAUCCCCCGGCGCCCGGCGGCUCGAGCCCGGGUAAGUGAAAAUAGUCUGCAUGCCGCCGGGCGCCAUGCCUGCAGGUCGACUCUAGAAAACAUG” it was 5.32 log2 enrichment (interaction score). Regarding “GGCUAGAACUAGUGGAUCCCCCGGCGCCCGGCGGCUCGAGCCCGGGUAAGUUUAAAUAGUCUGCAUGCCGCCGGGCGCCAUGCCUGCAGGUCGACUCUAGAAAACAUG”, in the test with PUM1 PUF domain R7-RVR, the binding signal is 4.32 log2 enrichment (interaction score).
